Assay outcomes as filed in PubChem BioAssay.
Pf growth 48h – Primary qHTS for delayed death inhibitors of the malarial parasite plastid, 48 hour incubation; P. falciparum luciferase growth in erythrocytes, 48 h; Potency, µM (highest dose often 28.7 µM), inactives show at the highest dose activity change, negative = inhibition, usual class: inhibitors; 310,000 tested, 5.9% active; AID 504832, 2011; further: potency means the concentration at half of the fitted maximal effect
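Compounds are pin-transferred into medium, infected erythrocytes (2% hematocrit, 0.1% parasitemia final) are added, and plates sit one parasite generation at 37 C in 5% CO2. Detection reagent is then added and luminescence measured.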
Pf growth 96h – Primary qHTS for delayed death inhibitors of the malarial parasite plastid, 96 hour incubation; 320,000 tested, 6.9% active; Potency, µM (top dose mostly 28.7 µM), inactives show at the top dose activity change, negative = inhibition, actives largely listed as inhibitors; P. falciparum luciferase reporter growth, 96 h; AID 504834, 2011; further: potency means the concentration at half of the fitted maximal effect
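Delayed-death screen, second-generation endpoint: infected erythrocytes, 2% hematocrit, 0.05% parasitemia final; 96 hours at 37 C, 5% CO2; luciferase detection reagent; luminescence decrease equals reduced growth.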
Sm TGR block – qHTS Assay for the Inhibitors of Schistosoma Mansoni Peroxiredoxins; Potency, µM (series often up to 114 µM), inactives show top-dose activity change, negative = inhibition, most hits filed as inhibitors; Schistosoma mansoni thioredoxin glutathione reductase (TGR), Q962Y6; purified TGR, DTNB reduction, TNB absorbance 405 nm; 360,000 tested, 3% active; further: potency means the concentration at half of the fitted maximal effect; nearly all actives have a fitted effect of over 60% in size
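TGR 20 nM + NADPH 100 uM (dispensed conc.), cpd preinc 15 min RT; start with NADPH (500 uM addition) then DTNB (15 mM addition). Kinetic TNB absorbance, 405 nm filter. Four-parameter Hill fit across titration.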
HCMV antiviral – qHTS Assay for inhibitors of the human cytomegalovirus (HCMV) | HFF cells, HCMV-luciferase reporter, 72 h; hits give low values | activity change, negative = inhibition, % at 57.5 µM | AID 1259415, 2018 | 410,000 tested, 4.5% active; in the data active means activity change below about -60%; inconclusive means no clear call, values can overlap the other calls; inactive means above about -39%
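Human foreskin fibroblasts infected with luciferase-reporter HCMV at MOI 1 PFU/cell, compounds at two doses. Luciferase measured 72 h post infection; normalized to buffer-only basal and Salinomycin (10uM) controls.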
Giardia FBPA inh – qHTS Assay for Inhibitors of Fructose-1,6-bisphosphate Aldolase from Giardia Lamblia. A8B2U2. purified Giardia FBPA. Potency, µM (series often up to 59.6 µM), without a hit: at the highest dose activity, negative = inhibition, hits mostly inhibitors. 290,000 tested, 0.71% active. AID 2451, 2010; further: potency means the concentration at half of the fitted maximal effect; nearly all actives have a fitted effect of over 55% in size
Target sequence (A8B2U2 whole entry, looked up): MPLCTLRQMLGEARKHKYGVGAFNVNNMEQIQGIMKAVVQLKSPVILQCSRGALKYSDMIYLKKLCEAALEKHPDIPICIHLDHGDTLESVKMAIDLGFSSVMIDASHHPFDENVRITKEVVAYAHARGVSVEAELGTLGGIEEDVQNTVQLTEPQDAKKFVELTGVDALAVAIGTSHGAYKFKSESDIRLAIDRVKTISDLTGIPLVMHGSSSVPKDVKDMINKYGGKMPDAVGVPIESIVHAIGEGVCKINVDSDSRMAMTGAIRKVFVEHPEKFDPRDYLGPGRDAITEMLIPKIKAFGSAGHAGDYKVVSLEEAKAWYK
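40 nM FBPA preincubated 10 min at RT with compound (up to 57.5 uM final), then substrate plus GAPDH/TPI/NAD/arsenate coupling and diaphorase/resazurin added. Fluorescence read after 20 min at RT, 525/598 nm.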
Starred values were filed as active, the others as inactive; ? = inconclusive; / = no result shown; ! = not confirmed by another sample; [ ] = remark or other dose. The list is not random: actives were taken first. Their share in the collection is about 14%. Unless noted, the call rests on the fitted dose curve; in most records, active means well fitted curve in the direction sought with a large enough effect; inconclusive means small, poorly fitted or top-dose-only effect, or another doubt; inactive means no such curve, though single readings can be large; an effect the other way counts as inactive or inconclusive. On the % scale 0 is the no-effect control and ±100 the full control effect.

SMILES	Pf growth 48h	Pf growth 96h	Sm TGR block	HCMV antiviral	Giardia FBPA inh
CCOC(=O)C1CCN(C(=O)CSc2c3c(nc4ccccc24)CCC3)CC1	0.0%	20.9%	-0.2%	0.2	1.9%
O=C(CN1CCCN(Cc2ccccc2Cl)S1(=O)=O)Nc1ccc2c(c1)OCCO2	/	/	7.9%	-7.7	/
Cn1c(=O)[nH]c(=O)c2c1nc(N/N=C/C(Br)=C/c1ccccc1)n2CCO	?	?	5.01µM*	85.8	?
Cc1cccc(N2CCN(S(=O)(=O)c3nnc(NC(=O)c4ccc(Cl)cc4)s3)CC2)c1	/	/	13.1%	8.9	/
Cn1ncc(N=Cc2c(O)ccc3ccccc23)c1C(=O)N1CCOCC1	/	/	/	20.1	/
COc1ccc(OC)c(-n2c(CNC3CCN(Cc4ccccc4)CC3)nc3ccccc3c2=O)c1	/	11.7µM*	-12.4%	-106.4*	-15.5%
COc1ccc2[nH]cc(CCNc3cc(-c4ccc(C(=O)N(C)C)cc4)ncn3)c2c1	/	/	/	/	-8.4%
COc1ccc(C(C)C)cc1S(=O)(=O)NCCc1c(C)[nH]c2c(Cl)cccc12	/	/	-4.8%	2.5	/
COc1ccc(NC(=O)N(Cc2cccs2)Cc2cc3cc4c(cc3[nH]c2=O)OCO4)cc1	?	-11.0%	-3.1%	/	-2.3%
N#C/C(=C\c1ccc(-c2cccc([N+](=O)[O-])c2)o1)c1nnc(N2CCOCC2)n1-c1ccccc1	?	?	/	-26.8	-27.2%
FC(F)(F)c1cccc(-c2ccc(/C=N/Nc3nncc(-c4ccccc4)n3)o2)c1	11.3%	34.0%	-0.8%	-15.6	-0.1%
CC(=O)Nc1cccc(NC(=O)CSc2cn(CC(=O)N3CCCCCC3)c3ccccc23)c1	/	/	0.1%	-23.5	/
CCCCNc1ncnc2sc3c(c12)CCN(CCC)C3	?	?	4.4%	-62.0*	1.8%
O=C(Nc1ccc(F)cc1)N1CCN(c2ccc3nnc(-c4ccc(F)cc4)n3n2)CC1	/	?	-4.5%	-69.5*!	-5.6%
COCCSc1nc2c([nH]c3ccccc32)c(=O)n1-c1ccc(OC)c(OC)c1	/	/	-2.9%	2.9	/
Cc1ccc(NC(=O)c2cc(-c3ccc(C)c(C)c3O)n[nH]2)cc1C	?	?	10.8%	7.0	19.9%
COc1ccccc1NC(=S)N(CCc1nc2cc(C)c(C)cc2[nH]1)Cc1cccnc1	10.4µM*	?	-13.8%	26.8	-1.5%
CCOC(=O)CNC(=O)COc1ccc(Cl)cc1Br	5.1%	10.4µM*	-12.2%	-16.3	0.5%
CC(OC(=O)c1cccc(S(=O)(=O)N2CCCCCC2)c1)C(=O)Nc1ccc(S(N)(=O)=O)cc1 (centres undefined)	?	?	-7.9%	-17.4	/
CC(=O)c1ccc(S(=O)(=O)NCC(=O)N2CCN(C/C=C/c3ccccc3)CC2)cc1	11.7µM*	11.7µM*	7.94µM*	-10.9	/
COc1cccc(NC(=O)CN2CCN(S(=O)(=O)c3ccc(C(C)C)cc3)CC2)c1	?	11.7µM*	0.0%	-20.7	-9.3%
CCC[C@H]1CN(Cc2cccnc2)C(=O)[C@@H]1CC(=O)Nc1ccc(Br)cc1	/	/	/	-31.5	/
Cn1nc(C(=O)NC2CCCCC2)c2c1-c1ccccc1SC2	6.8%	?	-16.5%	37.0	-9.8%
CN(C)CCCN1C(=O)c2oc3ccc(Cl)cc3c(=O)c2C1c1cccnc1 (centres undefined)	?	?	3.0%	3.7	6.1%
Cc1cc(C)c(C(=O)NC2CCCc3c2cnn3-c2cccc(C)c2C)o1 (centres undefined)	?	1.0%	10.3%	-74.3*	/
SMILES	Pf growth 48h	Pf growth 96h	Sm TGR block	HCMV antiviral	Giardia FBPA inh
CC1(c2ccc(Cl)cc2)NC(=O)N(CN2CCOCC2)C1=O (centres undefined)	0.8%	39.9%	-4.7%	6.0	-19.6%
Cc1nn(-c2ccccc2)c2nc(N)c(C#N)c(-c3ccc(F)cc3)c12	11.7µM*	?	0.8%	-18.0	-9.2%
Cc1cccc(C(=O)N2N=C(c3ccc(NS(C)(=O)=O)cc3)CC2c2cccs2)c1 (centres undefined)	8.28µM*	?	-2.7%	9.6	-1.9%
CC1CCN(c2ccc3nnc(CCC(=O)Nc4cccc(F)c4)n3n2)CC1	?	?	3.7%	-12.0	3.1%
CCCn1c(N2CCN(Cc3cccc(C)c3)CC2)nc2c1c(=O)[nH]c(=O)n2C	/	1.85µM*	-1.8%	-20.0	3.2%
Cc1ccc([C@@H]2C[C@H]3[C@@H](CN2S(=O)(=O)c2ccc(C)cc2)C(=O)C[C@@H](c2ccc(C)cc2)N3S(=O)(=O)c2ccc(Cl)cc2)cc1	/	/	/	-9.9	/
CCCCCCOc1ccc(C(=O)O)cc1	14.2%	3.6%	5.4%	7.4	?
CC(=O)Nc1ccc(OC(=O)c2cc3ccccc3oc2=O)cc1	18.9%	11.7µM*	0.5%	-21.4	2.0%
O=[N+]([O-])c1cc(-c2nc(-c3ccco3)no2)ccc1NCc1ccccc1	/	/	35.5µM*	30.6	/
CCC(C)NC(=O)CSc1nc2ccsc2c(=O)n1-c1ccc(OC)cc1 (centres undefined)	-20.0%	11.7µM*	4.0%	-12.4	9.8%
C=CCOC(=O)c1[nH]c2c(c1C)C(=O)CC(c1ccco1)C2 (centres undefined)	5.22µM*	-86.2%	44.7µM*	/	-2.9%
Cc1cc(C)n(-c2nnc(Nc3ccc(C)c(C)c3)c3ccccc23)n1	/	/	-8.9%	-0.2	/
COc1ccc(CNC(=O)c2cc(-c3ccc(C)c(C)c3)n[nH]2)cc1	/	/	3.8%	62.1	/
CCN(CCCNC(=O)Cn1cc2c(n1)CCCC2)c1cccc(C)c1	-12.8%	13.1µM*	-11.2%	11.9	0.3%
Clc1cccc2c1Sc1ccccc1CC2N1CCNCC1 (centres undefined)	?	10.4µM*	3.5%	?	-1.7%
COc1ccc(-c2n[nH]c(C(F)(F)F)c2-c2cc3ccccc3o2)c(O)c1	2.08µM*	16.5%	4.7%	-3.5	-10.2%
O=C(CCc1ccncc1)NC1CCCc2c1cnn2-c1ccc(F)cc1F (centres undefined)	14.6%	?	-23.9%	-73.2*	-0.6%
c1ccc2c(c1)nnn2-c1ncnc2sc3c(c12)CCCC3	0.0%	3.29µM*	12.6%	?	13.5%
CCC(=O)NCc1ccc2[nH]c(C)cc2c1	19.5%	?	28.2µM*	74.9	?
CCc1ccc(/C=C2\Oc3c(ccc(O)c3CN3CCN(C)CC3)C2=O)cc1	?	?	-15.9%	-32.7	-17.8%
